Test results reported in PubChem BioAssay AID686952 (The Scripps Research Institute Molecular Screening Center, 2013).
Screen size: about 3,200 compounds; about 2,600 (81%) were called active.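 The calls were made as follows: active = activation above the all-compound mean plus 3 SD, ignoring values outside control-based bounds (cut at about 4.8% in these data); inactive = the rest.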 The set was probably picked from earlier hits. The list is a sample of the results.

Test: apparent activators from fluorescence artefacts, no enzyme – biochemical, fluorescence intensity, high throughput, artefact control for kallikrein-7 zymogen activator project (AID 686952);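 also: value is the 4 h activation minus the activation read at time zero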
Conditions: EDANS-DABCYL substrate fluorescence interference, 4 h, at 7 µM, active compounds read high, solvent 0%, active enzyme control 100%

activation, inactive:
Cn1cccc1/C=N/NC(=O)CNc1cccc2ccccc12 1.38%
COCCN(CCOC)c1nc(N)c2c(N)nc3c(c2c1C#N)CC(=O)N3Cc1ccc(Cl)cc1 -34.7%
CCOC(=O)C1=C(O)/C(=C/c2ccc(OCC(=O)Nc3ccc(C)cc3)cc2)N=C1C 3.03%
Cc1oc2nc(SCC(=O)Nc3ccc(S(N)(=O)=O)cc3)nc(NC(=O)c3ccccc3)c2c1C 3.36%
CCC(c1nnnn1Cc1ccco1)N(CCc1ccccc1)Cc1cc2ccc(OC)cc2[nH]c1=O (stereo unspecified) 1.63%
CCN(CC(=O)Nc1c(F)cccc1F)C(=O)c1ccc(-c2ccc(C(C)=O)cc2)o1 -16.2%
CCCCN(C)CCCNC(=O)c1cc(-c2cccs2)nc2ccccc12 -40.9%
O=C(/C=C/c1ccc2c(c1)OCCO2)c1ccc(O)cc1 3.03%
COc1ccc(C2=CC(c3cccc(OC)c3)n3nnnc3N2)cc1 (stereo unspecified) -27.9%
CCCCCn1c(=O)c(C(=O)OCC)c(Cl)c2ccccc21 -2.49%
Cc1cc2c(nc1C)CCCN2C 2.55%
CCOC(OCC)c1ccc(/C=C\c2nccc(N)n2)cc1 -13.8%
COCC(=O)Nc1nnc(COc2ccccc2)s1 1.67%
CCN1CCN(C(=O)c2cc3cc4ccc(OC)cc4nc3s2)CC1 -12.4%
COc1c(N2CCN(C(=S)Nc3ccccc3F)C(C)C2)c(F)cc2c(=O)c(C(=O)O)cn(C3CC3)c12 (stereo unspecified) -26%
N#CC1=C(N)Oc2c(sc3ccccc23)C1c1ccco1 (stereo unspecified) -21.2%
CC(C)(C)Nc1c(-c2cccs2)nc2ccccn12 -64.5%
NC(N)=Nc1nc(-c2ccccc2)c2cc(Cl)ccc2n1 -2.58%
CCOc1ccccc1C1C(C(=O)OC)=CN(C)C=C1C(=O)OC -18%
Cc1ccc2nc3c(cc(C(=O)NCCc4ccccc4)c(=N)n3CC3CCCO3)c(=O)n2c1 (stereo unspecified) -37.3%
Cc1cccn2c(=O)c3cc(C#N)c(=NC(=O)c4cccnc4)n(CC4CCCO4)c3nc12 (stereo unspecified) -72.9%
COc1ccc2nc(Nc3nc4cc5c(cc4s3)OCCO5)sc2c1 -11.5%
CCNC(=S)Nc1ccc2c(c1)c(=O)n(C)n2Cc1ccc(Cl)cc1 -1.33%
COc1cccc(NC(=O)CN(C)C(=O)/C=C/c2cc(OC)ccc2OC)c1 -114%

activation, active:
COc1nc(N=C(N)N)nc2c(C)cccc12 20.6%
CCOC(=O)NN1C(=O)c2ccccc2NC1c1cccc(O)c1 (stereo unspecified) 20.4%
Cc1nc2ccccc2cc1O 4.33%
COc1cccc(OCc2cc(/C=N/NC(=O)c3nc(Cl)c(Cl)c(N)c3Cl)ccc2OC)c1 59.5%
CC1CC(C)CN(S(=O)(=O)c2cccc(C(=O)N3C(=O)c4cccc(N)c4C3=O)c2)C1 (stereo unspecified) 228%
CCOCCCNC(=O)c1cc2c(=O)n3ccccc3nc2s1 68.6%
COc1ccc(-c2cn3cccnc3n2)cc1 79.8%
CCN1CCCC1CNC(=O)c1cc2cc(OC)c(OC)cc2[nH]1 (stereo unspecified) 22.6%
C/C(=C\c1ccccc1)C1NC(=O)c2c(sc3c2CCCC3)N1 (stereo unspecified) 14.5%
COC(=O)Cc1nc2c(N)nc(N)nc2[nH]c1=O 16.8%
CN(C)C(=O)c1coc2nc3ccccc3nc12 110%
Cc1ccc(-c2nn(-c3ccccc3)cc2/C=C/C(=O)Nc2cccc(S(N)(=O)=O)c2)cc1 251%
CC(=O)NN1C(=O)c2ccccc2NC1c1ccccc1 (stereo unspecified) 35.4%
COc1cccc2sc3cc(NCC[C@@H]4CCCN4C)ccc3c(=O)c12 38.3%
CCS(=O)(=O)Nc1cc(C(=O)OC)ccc1C(=O)OC 8.19%
Nc1ccc2nn(-c3ccc(Cl)cc3)nc2c1 62.1%
O=C(O)c1ccc2c3c(cccc13)C(=O)N(OS(=O)(=O)c1ccccc1)C2=O 103%
COC(=O)Cc1cc(=O)oc2c(C)c(O)ccc12 76.7%
Cc1cc2cc3n(c2nn1)N=C(Cl)CC3 37.9%
COCCCn1c(-c2cccs2)nc2nc3ccccc3nc21 24.8%
O=C(Nc1nncs1)c1ccccc1NS(=O)(=O)c1cccs1 38.3%
O=C1NC(c2cccc(Cl)c2)Nc2ccccc21 (stereo unspecified) 18.9%
CN1CCCc2cc(C#N)c(=O)[nH]c21 38.1%
CC(=O)Nc1nc2ncccn2c1-c1ccc(C(F)(F)F)cc1 41.3%
COC(=O)c1cc(N2CCNCC2)nc2ccccc12 33.6%
COc1ccc2nc(-c3ccccn3)ccc2c1 4.08%
CCC1=C(C(=O)OC)C(c2cc(OC)ccc2OC)C(C#N)=C(N)O1 (stereo unspecified) 32.6%
COc1cc(/C=N\NC(=O)c2nonc2N)c(OC)cc1Br 74%
COc1cc(C(=O)N2C(=O)c3cccc(N)c3C2=O)cc(OC)c1OC 122%
CN(CCc1ccccn1)S(=O)(=O)c1ccc2c3c(cccc13)C(=O)N2 71.8%
Cc1cc(S(=O)(=O)c2cc3ccc(O)c(C)c3oc2=O)ccc1F 63.2%
COC(=O)c1ccc(C2C3=C(Nc4nnnn42)c2ccccc2OC3)cc1 (stereo unspecified) 4.8%
Cc1cc(C)c(C#N)c(SCC(=O)NN2CC(=O)N(c3ccccc3F)CC2=O)n1 58.1%
Oc1ccc2ccc3cccc[n+]3c2c1 38.2%
CCCn1c(=NC(C)=O)c(C(=O)OCC)cc2c(=O)n3ccccc3nc21 32.4%
CC(=O)Nc1nc(C)c(-c2csc(Nc3ccc(S(N)(=O)=O)cc3)n2)s1 46.5%
Cc1ccsc1-c1cc(C(=O)O)c2c(ccc3ccccc32)n1 21.4%
O=c1oc2c(CN3CCCCC3)c(O)ccc2c2c1CCCCC2 68.6%
O=C(NCCN1CCOCC1)c1cc(-c2cccs2)nc2ccccc12 31.9%
CC(=O)Nc1cc2ccc(OC(C)=O)cc2oc1=O 127%
Cc1cccc(C)c1NC(=O)C(c1ccccc1)N1CC(=O)Nc2ccccc21 (stereo unspecified) 24.8%
CN(C)CCCn1c(N)c(C#N)c2nc(C#N)c(C#N)nc21 46.2%
CCOc1ccc(N2C(=O)CC(N(O)c3ccccc3)C2=O)cc1 (stereo unspecified) 188%
CCOc1c2ccc(C(=O)NCc3ccc4c(c3)OCO4)cc2nn1C 4.67%
Clc1ccc(-c2cccc3nccn23)cc1 11.3%
CC1(C)CC(=O)c2cc(OCC(=O)NCC3CCCO3)ccc2O1 (stereo unspecified) 57.9%
CCN(CC)CCCNC(=O)c1cc2c(=O)[nH]c3ccc(C)cc3c2s1 12.5%
COCC(C)OC(=O)c1c(N)n(CCCN2CCOCC2)c2nc3ccccc3nc12 (stereo unspecified) 19%
CN1c2ccccc2-c2nc3ccccc3n2C1c1ccco1 (stereo unspecified) 11.9%
Cc1cc(=O)oc2c3c(cc(OCC(=O)N[C@H](C(=O)O)c4ccccc4)c12)OC(C)(C)CC3 49.3%
Cc1c(C)c2c(OCC(=O)N[C@@H](C(=O)O)c3ccccc3)cc3c(c2oc1=O)CCC(C)(C)O3 49.4%
N#Cc1nc(-c2cccc3ccccc23)oc1N 76.5%
CC1(C)CN(c2ccc(-c3ccnc4ncnn34)cc2)C1=O 68.4%
COc1ccc(-c2cc(C(=O)n3cnc4ccccc43)c3ccccc3n2)cc1 53.3%
COCc1cc(=O)oc2cc(NS(=O)(=O)c3ccc(C)cc3)ccc12 70.4%
CC(=O)Nc1ccc(S(=O)(=O)NCC(=O)OCc2cc(=O)oc3ccc4ccccc4c23)cc1 209%
CC(=O)N1CCN(C(=O)c2cc(-c3ccc(C)o3)nc3ccccc23)CC1 66.4%
Cc1nn(-c2ccccc2)c(C)c1NC(=O)COC(=O)c1cc(Cl)ccc1O 23.3%
c1ccc(-c2cn3cccnc3n2)cc1 72.3%
CC(=O)Nc1ccc(-c2cn3cccnc3n2)cc1 73.5%
CC(C)=NN1C(=O)c2ccccc2NC1(C)C 24.5%
CN(C(=O)c1cc2c(=O)n3ccccc3nc2s1)C1CCCCC1 23%
COC(=O)c1cnn2c(C(F)(F)F)cc(-c3ccco3)nc12 35.9%
CCn1c(=N)c(C(=O)NCCCOC)cc2c(=O)n3cccc(C)c3nc21 74.4%
COc1cc2c(cc1OC)C(C(C)C)=NC(C)(C)C2 72.2%
Cc1coc2c1c(C)cc1oc(=O)c(CC(=O)NCC(=O)N[C@H](C(=O)O)C(C)C)c(C)c12 34.8%
CC(C)(C)OC(=O)c1c(N)n(CCCN2CCCC2=O)c2nc3ccccc3nc12 80.7%
CC(C)(C)C(=O)Nc1ccc(-c2cn3cccnc3n2)cc1 80.3%
COc1ccc(CNC(=O)COC(=O)C2=Cc3ccccc3OC2)cc1 11.3%
COc1ccc2oc(=O)c(C(=O)N3CCCC3)cc2c1 23.6%
CCCCN(CCCC)CC(O)Cn1c2ccccc2c(=O)c2ccccc21 (stereo unspecified) 16.2%
CN(C)Cc1c(O)ccc2c(=O)c(-c3ccccc3Cl)coc12 83.7%
CC(OC(=O)c1ccccc1NCCO)C(=O)Nc1ccnn1C(C)C (stereo unspecified) 29.3%
CCCCc1cc(=O)oc2cc(C)cc(OCc3nn[nH]n3)c12 29.5%
COc1ccc(CCNC(=O)Nc2ccc3c(c2)c(=O)n(C)n3C)cc1OC 22.7%
CCN1CCc2c(C#N)c(NCc3ccccc3)nc(NCCO)c2C1 28.7%
Nc1ccccc1-c1nc2ccncc2[nH]1 5.73%
